# Screening results: PubChem, National Center for Advancing Translational Sciences (NCATS)
# ATXN2 expr inh: ATXN2 expression inhibition | HEK-293 ATXN2-luciferase reporter, luminescence, 24 h | AID 1745845 | hit rate 0.72% among 360,000 | Potency, µM (series often up to 57 µM), most hits filed as inhibitors; note: nearly all actives have a fitted effect of over 55% in size
#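 ATXN2-luciferase reporter cells (luciferase flanked by upstream and downstream ATXN2 gene portions) were treated 24 h at 37 °C with compounds at up to 57 uM. SteadyGlo luminescence gave expression; GF-AFC fluorescence gave viability.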
# Nrf2 inh: blocks Nrf2 signaling. AID 504444. Potency, µM (highest dose often 46 µM), most hits filed as inhibitors. hit rate 2.1% among 360,000. A549 ARE-Fluc reporter, luciferase luminescence, 18-24 h; note: nearly all actives have a fitted effect of over 60% in size
#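 Two sequential reads on A549 ARE_Fluc cells exposed to compound for 18-24 h: a CellTiter-Fluor fluorescence read for viability, then a luciferase luminescence read for Nrf2/ARE activity.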
# Nrf2 ARE act: activators of Nrf2 (ARE) signaling. Potency, µM (doses to about 46.1 µM), actives largely listed as activators. hit rate 0.31% among 410,000. AID 624171. AREc32 ARE-luciferase reporter (MCF7-derived line), luminescence, 24 h; note: nearly all actives have a fitted effect of over 65% in size
#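 Nrf2 activation is followed as ARE-luciferase induction in the AREc32 line after one day of compound treatment; luminescence is read with Steady-Glo.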
# ATXN viability: viability counter-screen for ATXN expression inhibitors | AID 651635 | hit rate 0.49% among 400,000 | Potency, µM (series often up to 56.7 µM), usual class: cytotoxic | S2 cells (HEK-293 line with an ATXN2-luciferase reporter) viability, CellTiter-Fluor protease fluorescence, 24 h; note: nearly all actives have a fitted effect of over 40% in size
# A549 tox: kills or reduces viability of A549 cells in Nrf2 counter-screen; A549 ARE-Fluc cells, CellTiter-Fluor viability, 18-24 h; Potency, µM (top dose mostly 46 µM), most hits filed as inhibitors; AID 504648; hit rate 0.16% among 390,000
#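 A549 ARE_Fluc cells in 5% FBS OPTI-MEM were exposed to compounds in concentration-response for 18-24 h at 37 deg C. Viability was read by CellTiter-Fluor fluorescence (Ex 405/Em 525) after 30 min, before the luciferase read.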
# Hits are given with their value; - = inactive; ? = inconclusive; . = not tested or not shown; ! = a repeat was not active; [ ] = remark or other dose. Hits are enriched below; roughly 2.9% of the tested compounds scored in any of these assays. Calls come from the whole dose curve; as a rule, active = well fitted curve in the direction sought with a large enough effect; inconclusive = small, poorly fitted or top-dose-only effect, or another doubt; inactive = no such curve, though single readings can be large; an effect the other way counts as inactive or inconclusive.
SMILES,ATXN2 expr inh,Nrf2 inh,Nrf2 ARE act,ATXN viability,A549 tox
COc1ccc(Nc2nc(-c3c(C)nc4ncccn34)cs2)cc1,.,?,-,?,-
COc1ccccc1NC(=S)N(Cc1ccccc1)Cc1ccccn1,-,?,-,-,-
CN(C(=O)c1cccc(NC(=O)Cc2ccc([N+](=O)[O-])cc2)c1)C1CC1,-,21µM,-,-,-
CCCNC(=O)c1ccc(-n2c(-c3ccccc3)cc3c2CCC(C)C3)cc1 (stereo unspecified),.,?,11µM,.,-
CCCN(CC(=O)Nc1cc(Cl)ccc1Cl)C(=O)/C=C/c1ccco1,-,-,11.2µM,-,-
COc1ccc(-c2csc3nc(C)nc(N4CCCCC4)c23)cc1OC,-,-,16µM,-,-
COc1cc(C2C(C(=O)Nc3ccccc3)=C(C)Nc3nnnn32)cc(OC)c1OC (stereo unspecified),?,-,-,-,-
CCCn1nc(NC(=O)c2cccs2)c2cc3ccccc3nc21,-,18.4µM,-,-,.
CCC(COC)NC(=O)c1cnn(-c2ncc3c(n2)-c2ccccc2CC3)c1C (stereo unspecified),.,.,.,-,.
Cc1cccc(NC(=O)c2cc3n(n2)C(C(F)(F)F)CC(c2ccc4c(c2)OCO4)N3)c1 (stereo unspecified),-,.,-,-,-
CCCN1CCN(CCCNC(=O)c2cnn(-c3ccc(F)cc3)c2-n2cccc2)CC1,-,-,-,-,-
c1cncc(OC2CCN(Cc3ccc4c(c3)CN(Cc3ccc5c(c3)OCO5)CCO4)CC2)c1,.,.,.,-,.
CCN(CC)C(=O)/C(C#N)=C/c1cc(O)c(O)c([N+](=O)[O-])c1,-,.,.,?,.
CCC(=NNC(=O)c1ccc2c(c1)nc(C)n2CC)c1cc(F)ccc1O,?,6.51µM,-,-,-
CC[C@@H]1O[C@]2(C=C[C@@H]1C)C[C@H]1C[C@H](CC=C(C)[C@@H](O[C@@H]3C[C@H](OC)[C@H](O[C@@H]4C[C@H](OC)[C@H](O)[C@H](C)O4)[C@H](C)O3)[C@@H](C)C=CC=C3CO[C@@H]4[C@@H](O)C(C)=C[C@@H](C(=O)O1)[C@]34O)O2,.,.,.,16µM,.
CC(=O)c1ccc(N2CCN(c3ncc(C(F)(F)F)cc3Cl)CC2)cc1,-,?,-,-,-
Cc1ccc(Cl)cc1N1CCN(C(=O)c2cnn(C(C)(C)C)c2C2CCN(C(=O)OC(C)(C)C)CC2)CC1,.,?,-,.,-
CCOc1cccc(CNc2ccc(O)cc2)c1OCc1ccccc1Cl,11µM!,-,?,13µM!,-
CC(=O)OCC(=O)[C@@]1(O)CC[C@@H]2[C@H]3CCC4=CC(=O)CC[C@]4(C)[C@]3(F)[C@@H](O)C[C@@]21C,.,.,.,-,.
Cc1ccc(OCCCCn2nnc3sc4c(c3c2=O)CCC(C)C4)cc1 (stereo unspecified),-,-,-,-,-
CCC(C)Nc1nc(C)nc2c1oc1ccccc12 (stereo unspecified),.,21µM,-,-,-
COc1ccccc1CNC(=O)c1ccc2ccccc2n1,-,-,-,-,-
CC(C)C[C@H]1CN(CCCC[C@H]2CNC(=O)C(=O)N2CCC2CCCCC2)C(=O)C(=O)N1CCC1CCCCC1,-,.,-,-,.
CCC1CCC2(CC1)NC(=O)N(CC(=O)Nc1cccc(S(=O)(=O)N(C)c3ccccc3)c1)C2=O (stereo unspecified),.,16µM,-,?,-
CC(=O)N1c2ccc(S(=O)(=O)NCC3CCC(C(=O)Nc4ccc(C)c(C)c4)CC3)cc2CC1C (stereo unspecified),.,20.6µM,-,.,-
SMILES,ATXN2 expr inh,Nrf2 inh,Nrf2 ARE act,ATXN viability,A549 tox
CCOC(=O)c1cccc(NC(=O)CSc2nc3ccccc3c(=O)n2CC)c1,-,?,-,-,-
O=C(c1ccc(CSc2nc3ccncc3n2Cc2cccc(F)c2)cc1)N1CCCCC1,-,23.1µM,-,-,-
O=C(O)c1ccc2c(c1)nc(Nc1cccc(Cl)c1)c1ccncc12,9.7µM,.,.,.,.
CCS(=O)(=O)c1ncc(Cl)c(C(=O)NCc2ccccc2)n1,.,18µM,-,.,?
COc1ccccc1CNc1nc(NCc2cccc(OC)c2OC)c2sccc2n1,32µM,.,-[9.22 µM],?,.
COc1ccc(C(=O)NCCn2cc(SCC(=O)Nc3cccc(C)c3)c3ccccc32)cc1,?,?,-,?,-
COc1ccc(CCNC(=O)c2cccnc2)cc1OC,-,.,-,-,-
O=C(CCn1ccc2cc(S(=O)(=O)N3CCCC3)ccc21)NCc1ccccc1Cl,-,-,-,-,-
Cc1ccc(N2CCN(S(=O)(=O)c3nnc(NC(=O)c4cccc(F)c4)s3)CC2)cc1,-,?,-,-,-
CCCCOC(=O)/C=C\C(=O)OCCCC,-,-,-,-,-
CC1=C(C(=O)OCc2ccccc2)C(c2ccccc2OC(F)F)NC(=O)N1 (stereo unspecified),-,23.1µM,-,-,-
COc1c(C)cnc(Cn2cnc3c(Cl)nc(N)nc32)c1C,0.19µM,.,.,.,.
CCOc1ccc(NC(=O)COc2ccc(C(=O)NCc3cccnc3)cc2OC)cc1,-,-,-,-,-
CCOc1ccc(CN(C)c2nc(-c3cccnc3)nc3ccccc23)cc1OC,19µM,?,-,?,?
CC1=C(C(N)=O)C(c2cccc(C)c2)n2nc(-c3cccc(C)c3)nc2N1 (stereo unspecified),-,-,-,-,-
Cn1cc(-c2cc3n(n2)CCC(=O)N3CCCC(=O)NCc2ccc(Cl)cc2)c2ccccc21,?,.,-,?,-
CC[C@H](NC(=O)[C@H](C)NC)C(=O)N1C[C@@H](O)C[C@H]1Cc1c(-c2[nH]c3cc(F)ccc3c2C[C@H]2C[C@H](O)CN2C(=O)[C@H](CC)NC(=O)[C@H](C)NC)[nH]c2cc(F)ccc12,-,.,.,.,.
CCN(CC)C(=O)[C@H]1C[C@H](CC(=O)NCc2cccc(C(F)(F)F)c2)C(=O)N2CCc3c([nH]c4cc(CCC(=O)N(C)C)ccc34)[C@]12C,-,-,-,?,-
CCC1(C2CCN(C(=O)c3coc4c3C(=O)CCC4)CC2)NC(=O)N(CCc2scnc2C)C1=O (stereo unspecified),.,.,.,-,.
Cn1nnnc1Sc1ncnc2scc(-c3cccs3)c12,8.9µM,?,?,-,?
Cc1cccc(C)c1-c1ccc(CN2C(CC(C)C)C(=O)N(Cc3cn(CC4CCCCC4)nn3)CCS2(=O)=O)cc1 (stereo unspecified),?,?,-,35µM,-
O=C(NCC1Cc2cccc(-c3nccs3)c2O1)c1ccnc(Cl)c1 (stereo unspecified),.,.,.,-,.
CN(C)c1ccc(/C=C2\CCC/C(=C\c3ccccc3)C2=O)cc1,-,-,-,-,-
CN(C)c1nc(C=C(C#N)C#N)c(Cl)n1-c1ccc(F)cc1,?,-,?,22µM,?
O=C(OCc1nc2scc(-c3ccccc3)c2c(=O)[nH]1)c1cc(Cl)ccc1[N+](=O)[O-],-,-,-,.,-
O=C(NCC(c1cccnc1)N1CCc2ccccc21)c1cccc(Br)c1 (stereo unspecified),.,16.4µM,-,.,-
CCc1ccc(C2/C=C\CNC(c3ccccc3)C(=O)N2Cc2ccc(C)cc2)cc1 (stereo unspecified),.,-,.,.,-
Cc1ccc(-n2nc3c(=O)n(C(C)C(=O)NCCCc4ccccc4)nc(C)c3c2C)cc1 (stereo unspecified),?,10µM,-,?,21µM
